# Assay results as given in paper PMC4336329 (PLoS ONE, 2015).
# Among all 310,000 compounds or so, about 2,200 (0.71%) showed an effect of 50% or more. The effect is printed as a negative number. The entries come from a sample that favours strong results as a whole.
# Molecular target: human ether-à-go-go-related gene (hERG) potassium channel (human, UniProt Q12809)
# Experiment: primary screen, population patch clamp on CHO cells stably expressing hERG; higher = less effect of the substance
# Sequence of human ether-à-go-go-related gene (hERG) potassium channel (Q12809 whole entry, looked up): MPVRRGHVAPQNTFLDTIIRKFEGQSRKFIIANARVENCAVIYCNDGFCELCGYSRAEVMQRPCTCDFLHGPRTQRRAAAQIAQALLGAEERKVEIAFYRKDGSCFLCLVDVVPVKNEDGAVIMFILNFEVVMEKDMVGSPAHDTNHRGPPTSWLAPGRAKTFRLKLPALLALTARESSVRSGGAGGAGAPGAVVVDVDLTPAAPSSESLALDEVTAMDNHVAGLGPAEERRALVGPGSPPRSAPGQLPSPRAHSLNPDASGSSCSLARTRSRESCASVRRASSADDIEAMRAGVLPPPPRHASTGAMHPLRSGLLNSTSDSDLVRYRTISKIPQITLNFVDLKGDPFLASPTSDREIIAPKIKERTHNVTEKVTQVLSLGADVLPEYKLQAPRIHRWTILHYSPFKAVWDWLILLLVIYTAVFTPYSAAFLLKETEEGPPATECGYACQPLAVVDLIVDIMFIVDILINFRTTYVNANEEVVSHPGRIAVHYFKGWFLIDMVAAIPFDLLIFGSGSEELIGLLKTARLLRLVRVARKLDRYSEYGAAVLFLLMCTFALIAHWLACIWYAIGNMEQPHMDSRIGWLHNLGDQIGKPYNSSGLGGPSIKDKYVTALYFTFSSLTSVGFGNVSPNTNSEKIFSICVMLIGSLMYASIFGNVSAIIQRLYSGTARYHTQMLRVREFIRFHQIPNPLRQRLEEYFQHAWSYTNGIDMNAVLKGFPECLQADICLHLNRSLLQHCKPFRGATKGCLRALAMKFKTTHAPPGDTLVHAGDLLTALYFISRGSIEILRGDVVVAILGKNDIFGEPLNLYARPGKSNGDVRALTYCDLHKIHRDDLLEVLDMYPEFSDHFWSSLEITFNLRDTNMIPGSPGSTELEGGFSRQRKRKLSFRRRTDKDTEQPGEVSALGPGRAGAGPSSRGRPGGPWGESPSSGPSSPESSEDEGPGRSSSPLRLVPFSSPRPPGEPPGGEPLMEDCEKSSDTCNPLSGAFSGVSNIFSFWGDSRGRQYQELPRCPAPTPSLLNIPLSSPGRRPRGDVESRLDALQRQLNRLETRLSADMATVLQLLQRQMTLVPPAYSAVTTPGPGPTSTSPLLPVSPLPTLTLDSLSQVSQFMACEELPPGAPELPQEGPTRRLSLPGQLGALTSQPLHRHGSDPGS
row,SMILES,"hERG current change (%, negative = inhibition) at 1uM [%]"
1,OCC1(Cc2ccc(F)cc2F)CCCN(CCCc2ccccc2)C1 (stereo not drawn),-56.1
2,COc1ccc(CCN(C)Cc2ccc(OCc3ccccc3)c(OC)c2)cc1OC,-42.9
3,Cc1cc[n+](CC(=O)Nc2cc(C(F)(F)F)ccc2Cl)cc1.[Cl-],5.29
4,Cc1nc2c(C)cccn2c1/C(O)=C1\C(=O)C(=O)N(CCN(C)C)C1c1ccco1 (stereo not drawn),11.2
5,Cc1cc(C(=O)N2CC(C)CC(C)C2)n(-c2ccccc2)n1 (stereo not drawn),16.6
6,CCn1nccc1C(=O)Nc1nc2ccccc2n1CCN1CCCCC1,-11.2
7,CCOC(=O)C1(Cc2ccccc2)CCN(Cc2cccc3c2OCO3)CC1,1.36
8,CC1CCN(CCCNC(=O)CCc2nnc3n(CCc4ccccc4)c(=O)c4ccccc4n23)CC1,-52.4
9,O=C(COC(=O)c1cccs1)Nc1ccccc1Cl,14.6
10,COc1ccc(NC(=O)c2cccc(S(=O)(=O)N3CCCC3)c2)cc1OC,2.14
11,CCOC(=O)C(C)(C)Sc1nc2c(cnn2-c2ccc(Cl)cc2)c(=O)[nH]1,4.97
12,COc1ccc2c(c1)c1c3n2CCN(C)C3=NCC1.Cl,-54.9
13,Cc1cc(C)nc(/N=C(\N)Nc2ccc(-c3ccccc3)cc2)n1,-59.8
14,O=C(CN1CCCCCC1)Nc1ccc(Cl)cn1,6.51
15,N#Cc1cn(CCCOc2ccccc2)c2ccccc12,11.3
16,O=c1[nH]c2ccccc2nc1-c1c[nH]c2ccccc12,17.9
17,O=C(NCC1CCCO1)c1ccc2c(=O)n(CC3CCCO3)c(SCC(=O)N3CCCC3)nc2c1 (stereo not drawn),5.44
18,O=C(c1csc2c1CCCC2)N1CCN(c2ccc(F)cc2)CC1,2.84
19,COCCCN1CCN(c2nnc3n2-c2sc(Br)cc2C(c2ccccc2Cl)=NC3)CC1.CS(=O)(=O)O,-11.9
20,CCCCc1nn(-c2cc(Cl)ccc2OC)c2c1C(=O)CCC2,12.2
21,Cc1ccc(C(C)C)c(OCC(=O)N2CCN(c3ncccn3)CC2)c1,10

row,SMILES,"hERG current change (%, negative = inhibition) at 1uM [%]"
1,COc1ccc(C(=O)NC2CC2)cc1OC1CCN(Cc2cnn(C)c2C)CC1,-2
2,O=S(=O)(NCc1cccnc1)c1ccc(Br)c2ccccc12,7.97
3,CC(=O)Nc1ccc(CNc2ncnc3ccc(-c4c(C)noc4C)cc23)cc1,11.5
4,CC[N+](C)(C)CCN(Cc1ccc(Cl)cc1)c1ccccn1.[Br-],-33.2
5,CN1CCN(c2ccc(S(=O)(=O)N3CCCCC3)cc2NC(=O)Cc2c(F)cccc2Cl)CC1,-7.39
6,Cc1ccc(-n2c(C)nnc2SCC(=O)N2CCc3ccccc3C2)cc1,-19.6
7,CCOC(=O)c1cnc2c(C)cccc2c1NCCc1ccc(OC)c(OC)c1,-4.73
8,O=C(CSc1ccc2nnc(-c3ccccn3)n2n1)Nc1ccc2c(c1)OCCO2,-2.96
9,COCCNC(=S)Nc1ccc2nc(N3CCN(C)CC3)cc(C)c2c1,9.02
10,COc1ccccc1C1CCN(Cc2ccc(C)cc2)CC1,-61.2
11,Cl.O=C(c1ccco1)N1CCN(CCOc2ccc(F)cc2)CC1,-0.809
12,COc1ccccc1CNn1c(-c2cccc(C)c2)nc2ccccc2c1=O,5.72
13,OC(CN1CCN(Cc2ccccc2)CC1)c1ccccc1 (stereo not drawn),0.933
14,O=C(CN1CCN(c2ccc(F)cc2)CC1)Nc1ccc(-n2cnnn2)cc1,8.42
15,CC(C)C(=O)N1CCN(CCN=CC2=C(O)CC(c3ccco3)CC2=O)CC1 (stereo not drawn),14
16,Cc1ccnc(SCc2cc(=O)c(OC(=O)c3ccccc3)co2)n1,15
17,CCCCCNCC(=O)Nc1cc(C(F)(F)F)ccc1OCCOC,-5.74
18,Cc1ccc(NS(=O)(=O)c2ccc3c(c2)N(C)CCO3)cc1,-79.6
19,COc1cccc(CCc2nnc(CCC(=O)N3CCN(Cc4ccccn4)CC3)o2)c1,10.2
20,COc1ccccc1Nc1nc(N)nc(CN(C)C2CCCCC2)n1,-11.7
21,Cc1ccc(-c2cc(C(=O)Nc3ccc(S(=O)(=O)Nc4onc(C)c4C)cc3)[nH]n2)c(O)c1,-1.84

row,SMILES,"hERG current change (%, negative = inhibition) at 1uM [%]"
1,O=C(CNC(=O)c1ccc(Cl)cc1)OCC(=O)c1ccccc1,-0.984
2,CCCn1c2c(c(=N)c3c1CCC3)CCCC2.I,6.36
3,Cl.OC(CN1C2=NCCCN2c2ccccc21)c1ccc(Cl)cc1 (stereo not drawn),-76.2
4,Cc1cc(C)c2nc(N3CCC(C(=O)NCc4cccnc4)CC3)sc2c1,-50.6
5,Cn1c(CCN2CCCCC2)nc2cc(NC(=O)COc3ccccc3)ccc21,-51.9
6,Cc1cc(C)n2nc(C(=O)N3CCN(c4ccc([N+](=O)[O-])cc4)CC3)nc2n1,-77.6
7,COc1cc(CN2CCC(n3nccc3NC(=O)c3ccccc3OC)CC2)ccc1F,-77.6
8,CCOC(=O)[C@H]1[C@H]2COc3ccc(OC)cc3[C@@H]2N2C(=O)c3cc(OC)c(OC)cc3NC(=O)[C@@]12C,5.4
9,Fc1ccccc1NC(=S)N1CCOCC1,12.2
10,COc1ccc(CCn2c(NCCCN3CCOCC3)nc3c2c(=O)[nH]c(=O)n3C)cc1,7.24
11,CCCCN(CC)CCCNC(=O)c1ccc(CS(=O)(=O)c2c(Cl)cccc2Cl)o1,-8.53
12,O=C(c1ccccc1)c1c[nH]c(C(=O)C(Cl)(Cl)Cl)c1,16
13,O=C1C=C(NCC2CCCO2)C2(CCCCC2)O1 (stereo not drawn),15.6
14,CCC1CN(C(=O)N2CCC(C(=O)NCCc3ccccc3)CC2)c2ccccc2O1 (stereo not drawn),8.85
15,Cl.NC(=O)c1ccc(OCCC(O)N2CC=C(c3ccc(F)cc3)CC2)cc1 (stereo not drawn),-53
16,O=C(COc1ccccc1)NC1CCN(Cc2ccccc2)CC1,-8.39
17,CN(Cc1ccccc1)C(=O)c1nn2cccnc2c1Cl,13.2
18,Cc1ccc(S(=O)(=O)N2CCCC2C(=O)Nc2nc3c(s2)CCCC3)cc1 (stereo not drawn),13.2
19,COc1ccc(C(=O)NC(=S)N2CC(C)OC(C)C2)cc1OC (stereo not drawn),7.44
20,CCn1cc(C(=O)NCCCN2CCCC2)c(=O)c2cc(S(=O)(=O)N3CCc4ccccc4C3)ccc21,6.45
21,CCOc1ccc(NC(=O)CC2C(=O)N(c3cccc(OC)c3)C(=O)N2CCOC)cc1 (stereo not drawn),3.67

row,SMILES,"hERG current change (%, negative = inhibition) at 1uM [%]"
1,O=C(Nc1ccc2c(c1)OCCO2)C1CCN(C(=O)c2ccc(F)cc2)CC1,5.7
2,CCOc1ccc(NC(=O)CN(C)C(=O)c2c(C)noc2C)cc1OCC,9.87
3,CCCCCCSc1nnc(N)s1,7.6
4,COC(=O)c1ccc(NC(=O)CCN2CCOCC2)cc1,6.71
5,CCCCCCn1cc(C(=O)O)c(=O)c2ccccc21,-84.4
6,O=C(c1cc2ccccc2oc1=O)N1CCN(C(=O)C2CCCO2)CC1 (stereo not drawn),4.25
7,OCC1(Cc2ccccc2)CCN(Cc2cnn(-c3ccccc3F)c2)CC1,-4.22
8,CN1CC(C(=O)c2ccc([N+](=O)[O-])cc2)C(c2ccc(Cl)cc2)C1 (stereo not drawn),-77.1
9,CCn1ccnc1CN1CCC(n2nccc2NC(=O)c2ccccc2OC)CC1,-64.9
10,CCOC(=O)Cn1nnnc1C(CC)N(Cc1ccccc1)Cc1cc2cc(C)ccc2[nH]c1=O (stereo not drawn),-2.05
11,COc1ccc(C(=O)NC2CC3CCCC(C2)N3Cc2ccccc2)cc1 (stereo not drawn),-15.7
12,O=C(Nc1cccc(Cl)c1N1CCOCC1)c1ccc([N+](=O)[O-])o1,3.63
13,CCCNC(=O)N1[C@H]2CC[C@@H]1C(C(=O)OC)=C(c1ccc3ccccc3c1)C2,4.04
14,Cc1nc(Nc2ccc3c(c2)OCCO3)c2c(C)c(C)sc2n1,-8.61
15,COc1ccccc1CN1CCC(n2nccc2NC(=O)CCc2ccccc2)CC1,7.89
16,CCCN1CCN(CCCNC(=O)c2ccc3c(c2)NC(=O)c2ccccc2S3)CC1,9.21
17,CCCCn1c(N)c(N(CC)C(=O)c2ccc(C#N)cc2)c(=O)[nH]c1=O,14.4
18,CCCCCCCNC(=O)C1(CC2CC(c3cccc(Br)c3)=NO2)CCN(C(=O)OC(C)(C)C)CC1 (stereo not drawn),4.2
19,Cc1nnc(C)c2c(C)n(C(c3ccccc3)c3ccccc3)c(C)c12,-65.7
20,COc1ccccc1CCC(=O)Nc1nc2ccccc2[nH]1,18.7
21,CC(C)Cc1ccc(CN2CCCC(NC(=O)c3ccnn3C)C2)cc1 (stereo not drawn),-50.4
